Assay outcomes deposited in PubChem by Broad Institute.
The entries come from a sample that favours hits as a whole.
Tg IFNy HTS: T. gondii growth inhibition with IFN-gamma, primary screen, cell-based. Toxoplasma gondii growth in IFN-gamma-treated host cells; stronger effect = lower value. activity change, negative = inhibition, % (test concentration not listed). 3.8% of 69,000 active; in the data active = activity change below about -70%, passing the limit was not always enough;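 also: host cells are HeLa cells infected with Toxoplasma gondii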
* = called active by the depositor; i = inactive; ! = not confirmed by another sample.

SMILES | Tg IFNy HTS
COc1ccc(-c2nc(Nc3ccc(CN4CCC(C)CC4)cc3)c3ccccc3n2)cc1 | -41.0
O=CNC1CCCc2c1[nH]c1ccc(Cl)cc21 (centres undefined) | -81.1*
Cc1cccc(SC2CCN(Cc3ncccc3C(=O)O)CC2)c1 | -24.2
O=C(CSc1nc2[nH]c(=O)cc(O)c2s1)Nc1ccc(Cl)c(C(F)(F)F)c1 | 5.6
COc1ccccc1-c1ccc2c(c1)[C@@H]1[C@@H](CCN1S(=O)(=O)c1ccc(C)cc1)[C@H](CO)N2 | -78.1*
COC(=O)C1=C(C)NC(C)=C(C(=O)OCCCN2CCC(c3ccccc3)(c3ccccc3)CC2)[C@@H]1c1cccc([N+](=O)[O-])c1 | -87.1*
Cc1oc(-c2cccc(Cl)c2)nc1CN(C)S(=O)(=O)c1ccc(F)cc1 | -16.2
COc1ccccc1C(=O)C1C(=O)NC23CCN(C)CC2C1c1cc(Cl)ccc1O3 (centres undefined) | -86.6*
S=C(Nc1ccc(Oc2ccc(Cl)cc2)cc1)Nc1cccc(Cl)c1Cl | -31.6
O=C(c1ccc(=O)[nH]c1)N1CCC(Cc2nncn2-c2ccccc2)CC1 | 8.9
Cc1cccc(C(C(=O)O)N2CCCC2)c1 (centres undefined) | -0.4
COc1cc2c(cc1OC)CN(CC(=O)NC(C)c1cn(C)nc1C)CC2 (centres undefined) | 1.8
CCN(CC)c1ncnc2c1cnn2CC(=O)NCc1ccc(OC)cc1 | -99.4*
Cc1nc2ncc(C(=O)NC3CC(C)(C)Oc4ccccc43)c(C)n2n1 (centres undefined) | 8.4
COc1ccc2[nH]cc(C3CCN(Cc4ccc(Cl)cc4)C3)c2c1 (centres undefined) | i
O=C(Nc1ccccc1Cl)c1c(O)c2cccnc2n(-c2cccc(F)c2)c1=O | -87.0*
CN1C(=O)N(CCc2ccccc2)C(=O)C12CCN(Cc1cccs1)CC2 | 9.4
Cc1noc(C)c1CCC(=O)N1CC(=O)N(C2CCCCC2)CC(OCc2cccnc2)C1 (centres undefined) | -3.0
CCCc1ccc(S(=O)(=O)N2CCc3nc(-c4ccc(OC)cc4)sc3C2)cc1 | 16.3
CN(CCNC(=O)C1(c2cccs2)CC1(C)C)S(C)(=O)=O (centres undefined) | 7.5
O=C(Nc1ccc2c(c1)OCCO2)c1csc(-c2cccc3c2CCO3)n1 | 50.8
CC(C)=CCC/C(C)=C/COc1ccc2ccc(=O)oc2c1 | 18.6
COc1ccc(-c2nc(NCC3CCN(Cc4ccc(Cl)cc4)CC3)c3ccccc3n2)cc1 | -87.9
CC1CCCN(C(=O)c2cc3cccnc3n(Cc3ccc(F)cc3)c2=O)C1 (centres undefined) | 10.0
COc1ccc(CNc2nc(SCc3ccc(F)cc3)nc3ccccc23)cc1 | -69.9
SMILES | Tg IFNy HTS
CC(=O)Nc1cccc(C(=O)N(Cc2ccsc2)CC2CCCO2)c1 (centres undefined) | 149.7
COc1ccc(-n2cccn2)c(CN2CCC(O)(CO)CC2)c1 | 51.0
CCn1ccnc1CN1CCCC(c2cncc(-c3cccc(Cl)c3)n2)C1 (centres undefined) | -109.7*
OCCN1CCN(CCCN2c3ccccc3C=Cc3ccccc32)CC1 | 16.8
COc1ccccc1N1CCN(C(=O)CN2C(=O)CCc3cc(Br)ccc32)CC1 | -38.2
Cc1cccnc1CN1CCN(Cc2ccc(-c3ccccc3)nc2)CC1 | -8.6
Cc1onc(C(C)C)c1C(=O)Nc1nnc(Cc2cccc(F)c2)s1 | -28.6
O=C(O)c1cnc(-c2cccc3c2CCNC3)c(Cl)c1 | 2.2
CCn1cc(C(=O)N(CC2COc3ccccc3O2)C(C)C)c(C)n1 (centres undefined) | -4.4
CC1=C(C(=O)NCCCN2CCC(N3CCCCC3)CC2)C2(CCCCC2)OC1=O | 18.0
CC(C)N1CCCn2c(nc(CNC(=O)c3cccn3C)cc2=O)C1 | 0.4
Cn1cnc2c1C(C(=O)O)CN(C(=O)C1CCOCC1)C2 (centres undefined) | 36.8
CC(C)N(Cc1cnn(C)c1)C(=O)c1ccc(-n2cccc2)cc1 | 9.2
N=C1SC(c2ccccc2)C(=O)N1c1nc2ccccc2s1 (centres undefined) | -82.1*
Cc1cc(NC(=O)c2c(O)c3cccnc3n(-c3ccccc3)c2=O)ccc1F | -27.8
N#Cc1ccc(N2CC3(CCN(C(=O)c4cnccn4)C3)CC2=O)cc1 (centres undefined) | 115.3
FC(F)(F)c1cc(CO[C@H]2CCCN[C@H]2c2ccccc2)cc(C(F)(F)F)c1 | -81.1*!
CC(C)C(NC1C=CS(=O)(=O)C1)C(=O)N[C@@H]1CCC(=O)N[C@H]1C1CC=CCC1 (some centres undefined) | -18.5
COc1ccc(NC(=O)c2nnn(Cc3nc(-c4ccccc4OC)oc3C)c2C)cc1OC | -2.4
Cc1oc(-c2ccc(Cl)cc2)nc1CSc1nc2c(=O)[nH]cnc2n1-c1ccccc1 | -27.5
COc1ccccc1CNC(=O)CC1N=C2c3ccccc3N=C(SCc3cc(=O)n4cc(Cl)ccc4n3)N2C1=O (centres undefined) | -24.3
CC1CCN(c2ncnc3c2cnn3CC(=O)NCc2ccc(Br)cc2)CC1 | -94.2*
Cc1nc(C2CCCCN2C(=O)c2ccccc2)ncc1C(=O)N1CCCCC1 (centres undefined) | -45.0
CCOc1cc2ncc(C#N)c(Nc3ccc(OCc4ccccn4)c(Cl)c3)c2cc1NC(=O)/C=C/CN(C)C | -81.3*
COc1ccc(-c2nc3c(s2)CN(S(=O)(=O)c2ccc(C)cc2)CC3)cc1 | -76.2*
SMILES | Tg IFNy HTS
O=C(CCc1nc(-c2ccccn2)no1)Nc1ccccc1Oc1ccc(F)cc1 | 8.0
Clc1ccc(-c2cn[nH]c2C2CCCNC2)cc1 (centres undefined) | 0.5
CN(C)c1nc(CNC(=O)C2(c3ccccc3F)CC2)cs1 | 39.2
Cc1ccncc1C(=O)N(Cc1ccc(F)cc1)CC1CCCO1 (centres undefined) | -6.8
CCCN(Cc1nccn1C)C(=O)c1cc(C)c(C)c(S(N)(=O)=O)c1 | 10.3
CC(C)NC(=O)[C@]12CCO[C@@H]1CCN(Cc1nccs1)C2 | -0.4
C=CC(=O)Nc1cccc(Sc2nc(Nc3ccc(N4CCN(C)CC4)cc3)ncc2Cl)c1 | -81.6*
COc1ncccc1C(Cc1ccsc1)NC(=O)CN(C)C1CCS(=O)(=O)C1 (centres undefined) | -14.5
C[C@@H]1CN([C@@H](C)CO)C(=O)c2cc(/C=C/c3ccccc3)cnc2O[C@@H]1CN(C)S(=O)(=O)c1ccccc1F | -7.4
O=C(/C=C/c1ccccc1)c1ccccc1 | 28.3
CNc1ncc(C(=O)N2CCC(C3CCCCN3C(=O)c3scnc3C)CC2)cn1 (centres undefined) | -0.6
Cc1cc(C)c(S(=O)(=O)N2CCc3nc(-c4ccccc4)sc3C2)cc1C | -89.2*
CCCNC(=O)c1cc(-c2cnc(-c3cccnc3)nc2)cn1C | -90.9*
Cc1ccc2c(c1)NC1(CCN(C(=O)c3ccccc3Br)CC1)c1cccn1-2 | 13.5
CC(C)CN1[C@@H]2CCN(C(=O)[C@H]3CCCO3)CC[C@@H]2Oc2ccccc2S1(=O)=O | -12.6
CCOC(=O)C(C)NC(=O)c1nc(-c2ccc(C)cc2)n2c1CCCCC2 (centres undefined) | -105.9*
CSc1nccc(-c2ccc(O)cc2)n1 | -77.6*
CC(C)[C@H](N)C(=O)OCCOCn1cnc2c(=O)[nH]c(N)nc21 | 2.5
CCOC(=O)c1nn(Cc2ccc(OC)cc2)c2c1CN(C(=O)c1scc3c1OCCO3)CC2 | -68.1
CSc1ncc(C(=O)Nc2cccc(C(=O)N3CCCCC3)c2)cn1 | 12.6
Cc1ccc(-c2nc(CN(c3ccccc3C)S(=O)(=O)c3cccs3)c(C)o2)cc1 | 14.9
c1ccc(Nc2cccc3c(Nc4ccccc4)cccc23)cc1 | 14.4
Cc1nc2cc(C3CCCN(C(=O)C(C)C)C3)[nH]n2c(=O)c1C (centres undefined) | 3.7
O=S(=O)(c1cccc2cccnc12)N1C=CC(C(F)(F)F)=NCC1 | -1.4
CCOc1ccc(C(=O)N2CCC(c3nc4ccccc4[nH]3)CC2)cc1 | -3.5
COc1ccccc1C1(NCc2c(C)nn(C(C)C)c2C)CCCC1 | 19.8
O=C1NC2(CCN(CCO)CC2)CC1c1ccccc1 (centres undefined) | -4.0
